This is part of a sample that, as a whole, favours compounds with a hit. Of some 79,000 tested, about 15% had one in any assay. No stated cut-off is given here; in the data, active means growth inhibition above about 70%; inactive means the rest.
Legend:
[1] = NCI Yeast Anticancer Drug Screen. Data for the rad50 strain (AID 155);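 further: 0% = growth of vehicle-only cultures of the same strain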; conditions: S. cerevisiae rad50 strain growth inhibition; at 50.0 µM; stronger effect = higher value
Procedure, shortened: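 Readout: growth inhibition relative to vehicle-treated cultures. Compound exposure was carried out in a genetically defined yeast strain deficient in DNA damage repair.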

[2] = NCI Yeast Anticancer Drug Screen. Data for the mec2-1 strain (AID 157); conditions: S. cerevisiae mec2-1 strain, at 50.0 µM, stronger effect = higher value
Procedure, shortened: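 Vehicle-treated cultures served as reference for growth inhibition of compound-exposed mec2-1 yeast.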

[3] = NCI Yeast Anticancer Drug Screen. Data for the sgs1 mgt1 strain (AID 161);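 further: 0% = growth of cultures given vehicle only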; conditions: S. cerevisiae sgs1 mgt1 strain, at 50.0 µM, stronger effect = higher value
Procedure, shortened: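 Mutant yeast exposed to compound; growth scored against vehicle-only wells.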

[4] = NCI Yeast Anticancer Drug Screen. Data for the cln2 rad14 strain (AID 165);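 further: 0% = growth equal to vehicle treated cultures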; conditions: S. cerevisiae cln2 rad14 strain, at 50.0 µM, stronger effect = higher value
Procedure, shortened: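 Each compound was tested on cln2 rad14 yeast. Inhibition of growth was calculated against vehicle-exposed controls.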

[5] = NCI Yeast Anticancer Drug Screen. Data for the bub3 strain (AID 167); conditions: S. cerevisiae bub3 mutant strain, at 50.0 µM, stronger effect = higher value
Procedure, shortened: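 Readout: yeast growth inhibition, expressed relative to vehicle-only wells. The test organism is a mutant strain from a panel with lesions in DNA repair or checkpoint genes.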

[6] = NCI Yeast Anticancer Drug Screen. Data for the mlh1 rad18 strain (AID 175); conditions: S. cerevisiae mlh1 rad18 strain growth inhibition; at 50.0 µM; stronger effect = higher value
Procedure, shortened: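 Vehicle-treated cultures served as the reference for growth inhibition in a yeast strain carrying DNA damage repair alterations exposed to each compound.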

Measured: growth inhibition

Cc1cc(C)c(N)c(S(=O)(=O)O)c1
inactive: [1] -0.7% | [2] -6.45% | [3] -24.1% | [4] -63% | [5] 11.2% | [6] -13.7%

CCCCC1C(=O)N(c2ccccc2)N(c2ccccc2)C1=O
inactive: [1] -5.2% | [2] -10.6% | [3] -2.65% | [4] -5.75% | [6] -19.1%

O=[N+]([O-])c1ccc(-c2noc(-c3cccs3)n2)cc1
inactive: [1] -3.2% | [2] -31.9% | [3] 13.4% | [4] 15% | [5] 10.7% | [6] -11.8%

CC1(C)S(=O)(=O)OCCOS1(=O)=O
inactive: [1] -25.4% | [2] 16.6% | [3] 6.75% | [4] -20.5% | [6] 0.15%

CC(C)CCOC(=O)c1ccccc1
inactive: [1] -7.2% | [2] -22.5% | [3] -34.1% | [4] -68.9% | [6] -22.9%

COC(=O)c1ccccc1N(C)C
inactive: [1] 0.55% | [2] -11.2% | [3] -3.8% | [4] 2.4% | [6] 0.9%

CCO/C=C1\SC(=S)N(c2cccc(C)c2)C1=O
inactive: [1] 11.1% | [2] 13.7% | [3] 1.25% | [4] 13.2% | [5] 14.9% | [6] 16.9%

COc1ccc(/C=C/c2cccc[n+]2C)cc1
inactive: [1] 1.35% | [2] 1.3% | [3] -7.1% | [4] 0.55% | [6] -11.2%

Cc1nc2ccccc2c2nnc(SCC(=O)N(Cc3ccccc3)c3ccccc3)n12
inactive: [1] 6.9% | [2] 6.6% | [3] -28.1% | [4] 8.25% | [6] 2.25%

O=[N+]([O-])c1ccc(Sc2ccncn2)c([N+](=O)[O-])c1
inactive: [1] 24.7% | [2] 16.6% | [3] 8.9% | [4] -5.55% | [5] -12.3% | [6] 30.8%

O=C(c1ccccc1)C1CCC1
inactive: [1] 22.6% | [2] -5.25% | [3] 10.2% | [4] -17.5% | [6] 6.75%

CN(C)c1nc2c([nH]1)c(=O)n(C)c(=O)n2C
inactive: [1] 22.4% | [2] -15.2% | [3] 2.2% | [4] 5.2% | [5] -10.1% | [6] 5.45%

C=CCOC(=O)C(=O)OCC=C
inactive: [1] 18.8% | [2] 30.6% | [3] -25.9% | [4] 1.95% | [6] 14.8%

S=C(Nc1ccccc1)N1CCCCC1
inactive: [1] -2.8% | [2] 1.25% | [3] -10.2% | [4] -39.3% | [5] 2.4% | [6] -8.4%

OCC1OC(OC2C(O)C(CO)OC2(CO)OC2OC(CO)C(O)C(O)C2O)C(O)C(O)C1O (centres undefined)
inactive: [1] -18.1% | [2] -7.95% | [3] -31.8% | [4] -3.15% | [6] -14.7%

COc1ccc(C(C)C=O)cc1 (centres undefined)
inactive: [1] 5.55% | [2] -14.8% | [3] -30.3% | [4] -51.5% | [6] 2.3%

O=[N+]([O-])c1ccc(N=Nc2ccccc2)cc1
inactive: [1] 11.4% | [2] 12.2% | [3] -1.1% | [4] 21.2% | [6] 14.8%

CC1CC(O)C2C3(C)CCCC2(COC3=O)C12CCC1(CCOC1=O)O2 (centres undefined)
inactive: [1] 4.4% | [2] 8.35% | [3] 18.3% | [4] 25.9% | [5] 8.35% | [6] 13.6%

CC(=O)CC(=O)N(C)C
inactive: [1] 0.3% | [2] -0.6% | [3] 6.9% | [4] -13.9% | [6] 24.2%

Cc1ccc(C(O)C2CC2)cc1 (centres undefined)
inactive: [1] -24.2% | [2] -38.6% | [3] -23.1% | [4] 11.4% | [6] -0.65%

C=CCNC(=O)c1ccc(OC)cc1
inactive: [1] 12.5% | [2] 6.5% | [3] 22.5% | [4] 1.7% | [5] -4.5% | [6] 5.7%

CC(=O)Cc1cc(-c2cc(CC(C)=O)[nH]n2)n[nH]1
inactive: [1] -45.1% | [2] -22.1% | [3] -24.1% | [4] -25.5% | [6] -5%

COC(=O)c1ccccc1Br
inactive: [1] -1.7% | [2] 7.8% | [3] 3.4% | [4] -22.1% | [6] 6.45%

CC(CN1CCCCC1)NC(=O)c1scnc1-c1ccccc1 (centres undefined)
inactive: [1] -5.45% | [2] -10% | [3] -9.15% | [4] -2.5% | [5] -1.55% | [6] -4.55%

O=C1NC(=O)C2C(=O)NC(=O)C1C21CCc2ccccc21 (centres undefined)
inactive: [1] -8.5% | [2] -16.6% | [3] -23.5% | [4] -4.25% | [6] -7.45%

O=C(Nc1ccccc1C(=O)NCC1CC1)c1cccs1
inactive: [1] -13.1% | [2] -29.9% | [3] 3.4% | [4] 5.35% | [6] -1.6%

CC(=O)c1ccc(C(C)(C)C)cc1
inactive: [1] -2.35% | [2] -5.2% | [3] -12.9% | [5] 2.5% | [6] 15%

CC(=O)OCC1=CC2OC(=O)C3=COC(OC4OC(CO)C(O)C(O)C4O)C1C32 (centres undefined)
inactive: [1] 11.6% | [2] -3.55% | [3] 10.3% | [5] 16.6% | [6] -51.6%

O=C1C=C(Nc2ccc([N+](=O)[O-])cc2)c2ccccc2C1=O
inactive: [1] 18.4% | [2] -10.9% | [3] -1.3% | [5] -12.9% | [6] -8.8%

COC(=O)Nc1nc2ccc(C(=O)c3ccc(F)cc3)cc2[nH]1
inactive: [1] -9% | [2] -6.35% | [3] -30.2% | [5] -17.5% | [6] -43.9%

CS(=O)CC1=NC(=N)N=C1CS(C)=O (centres undefined)
inactive: [1] -9.75% | [2] -11.2% | [3] 12.1% | [5] 2.85% | [6] 5.75%

CC(=O)C1CCCCC1
inactive: [1] 26.7% | [2] 11.2% | [3] 4.5% | [5] 1.2% | [6] 16.8%

O=C1Cc2cc(O)ccc2O1
inactive: [1] -13.4% | [2] -28.2% | [3] -48.6% | [5] -32% | [6] -8.75%

O=C(O)CCCc1ccccc1
inactive: [1] 5.1% | [2] -6.2% | [3] 2.05% | [5] 6% | [6] 11.3%

Cc1cc(Cc2cc(C)c(N)cc2N)c(N)cc1N
inactive: [1] -1.6% | [2] -49.4% | [3] -23.9% | [5] -2.25% | [6] 15.9%

O=C(N/N=C\c1cc(Br)cc(Br)c1O)N/N=C/c1cc(Br)cc(Br)c1O
inactive: [1] 41.4% | [2] 10.2% | [3] 43% | [5] 39% | [6] 33.2%

COc1nc(N)nc2c1ncn2C1OC(CO)CC1O (centres undefined)
inactive: [1] 13.4% | [2] -3.2% | [3] -3.5% | [5] 0.55% | [6] 25.8%

COc1cc(/C=N\Nc2ccccc2)ccc1OC(=O)c1ccccc1
inactive: [1] 25.1% | [2] 8.95% | [3] 41.4% | [5] 11.8% | [6] 17.6%

O=[N+]([O-])c1ccccc1N=Nc1ccc(O)cc1O
inactive: [1] 35.4% | [2] 21.1% | [3] 31.9% | [5] 10.7% | [6] 39.2%

CC1=CC(=O)c2ccccc2C1=O
inactive: [1] 14.4% | [2] 15.3% | [3] 0.1% | [4] 13.2% | [6] 18.2%

Cc1cc2nc(CC(=O)c3ccccc3)c(=O)[nH]c2cc1C
inactive: [1] 15.7% | [2] 0.95% | [3] 13.3% | [5] -15.7% | [6] 31.3%

C1CNC(C2=NCCN2)=N1
inactive: [1] -4.85% | [2] -8.2% | [3] -24.5% | [5] -31.8% | [6] -7.25%

Cc1c(C(=O)O)c(=O)n(-c2ccccc2)n1C
inactive: [1] 3.1% | [2] -10.2% | [3] -8.75% | [5] -16.9% | [6] 13.6%

COc1cc(CN)ccc1O
inactive: [1] 1.65% | [2] -6.25% | [3] -8.75% | [4] 10.7% | [6] 12.2%

O=c1cc2oc3cc(O)c(O)cc3c(-c3ccccc3O)c-2cc1O
inactive: [1] 26.1% | [2] 2.25% | [3] 44.9% | [5] 41% | [6] 26.4%

O=C(Nc1cc(-c2ccccc2)[nH]n1)c1ccc(Cl)cc1
inactive: [1] -5.35% | [2] -21.1% | [3] 6.05% | [5] -7.15% | [6] -3.3%

CSC[C@H](NC(=O)COc1cccc2cnccc12)C(=O)NC(Cc1ccccc1)C(O)C(=O)N1CSC[C@H]1C(=O)NC(C)(C)C (some centres undefined)
inactive: [1] -34.3% | [2] -17.2% | [3] -28.9% | [5] 2.3% | [6] -51.4%

CNc1nc(NC)c2cn[nH]c2n1
inactive: [1] 17.7% | [2] 2.3% | [3] 20.2% | [4] -9.25% | [6] 16.1%
